Reference: the supplement of paper PMC10338343
± gives the standard deviation. Over roughly 6,600 sequences, “pre-steady-state target cleavage rate” has its median near 0.07; the highest 2% begin near 0.72. This excerpt belongs to a sample that is enriched for the highest values.

Each sequence was assayed on MIWI (PIWIL1) piRISC loaded with Kctd7 piRNA (30 nt) (assay: pre-steady-state target cleavage rate (min^-1); MIWI and MILI are mouse PIWI proteins and EfPiwi is from a freshwater sponge; tags in brackets are library labels; higher = faster piRNA-guided slicing of the target). Conditions: guide: Kctd7 piRNA 5'p-UGUUAAUCUCUCAGAGAAGGUGACAGUGAU; auxiliary factor: 500 nM mouse GTSF1.
Method in brief: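 A transcribed, DNA-blocked target RNA library […] was incubated at 33 °C for 0–8 or 0–960 min with 1 nM active affinity-purified piRISC carrying one synthetic guide, in HEPES–potassium acetate buffer with or without 500 nM GTSF1 partner protein. Uncleaved targets were then sequenced and normalised to depth and to weakly complementary targets. Data from three trials were pooled, with k3 capped at 0.0001 min^-1, and a burst-and-steady-state fit yielded the pre-steady-state cleavage rate.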
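Note: 1 nM active piRISC with 0.1 nM target library at 33 °C single turnover.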

Sequence	pre-steady-state target cleavage rate
AUCACUGUCACCUAGUCUGAGAGAUUUUGA	0.0964 ± 0.023
UACUCUGUCACCUUCUGUGAGAGAUUAACA	0.533 ± 0.025
UAGACAGUCACCUUCUCUGAGAGAUUAACA	0.656 ± 0.033
UUCACUCGUCACCUUCUCUGAGAGAUUAACA	0.78 ± 0.042
UAGUGACUCUCCUUCUCUGAGAGUUUAACA	0.035 ± 0.007
UACACACUCACCUUCUCUGAGAGAUUAACA	0.568 ± 0.044
UACACGUGUCACCUUCUCUGAGAGAUUAACA	0.563 ± 0.026
AUUACUGUCACCUUCUCUGAGAGAUUAACA	0.713 ± 0.032
UUGAGUGUCACCUUCUCUGAGAGAUUAACA	0.763 ± 0.034
UAGACUAGUCACCUUCUCUGAGAGAUUAACA	0.756 ± 0.049
UUCACUGGUCACCUUCUCUGAGAGAUUAACA	0.652 ± 0.034
UUCACUGUCAGCUUCUCUGAGAGAUUAUCA	0.24 ± 0.027
UUCACUGCUCACCUUCUCUGAGAGAUUAACA	0.669 ± 0.044
UAGACAGUGACCUUCUCUGAGAGAUUAACA	0.554 ± 0.033
AUCACUGUUACCUUCUCUGAGAGAUUAACA	0.553 ± 0.033
UACACUCUCACCUUCUCUGAGUGAUUAACA	0.0216 ± 0.0064
UACUCUGUCACCUUCUCUGAGAGAUUUUGA	0.0843 ± 0.017
UACACUGUCUCCUUCUCUGAGAGAUUAACA	0.599 ± 0.034
AUCACUCAGACCUUCUCUGAGAGAUUAACA	0.433 ± 0.024
AACACAGUCACCUUCUCUGAGAGAUUAACA	0.736 ± 0.032
UAGACUGUCACCUUGUCUGAGAGAUUAUCA	0.643 ± 0.1
UAGUGACAGACCUUCUCUGUGACAUUAACA	0.00672 ± 0.0033
UUCAACUGUCACCUUCUCUGAGAGAUUAACA	0.733 ± 0.039
AUCACUGUCACCUGCUCUGAGAGAUUAACA	0.673 ± 0.026
UAGUGACUCACGUUCUCUGACAGAUUAACA	0.00367 ± 0.0032

Sequence	pre-steady-state target cleavage rate
AUUCACUGUCACCUUCUCUGAGAGAUUAACA	0.737 ± 0.036
UAGACUGUUACCUUCUCUGAGAGAUUAACA	0.745 ± 0.039
AUCUCUGUCACCUACUCUGAGAGAUUAACA	0.627 ± 0.042
UUCACUGACACCUUCUCUGAGAGUUUAACA	0.591 ± 0.11
UACCACUGUCACCUUCUCUGAGAGAUUAACA	0.773 ± 0.044
UAGAGUGUCAGCUUCUCUGAGAGAUUAACA	0.772 ± 0.044
UAGUGAGUCACCUUCACUCAGAGAUUAACA	0.0317 ± 0.0057
UAGUCGUCACCUUCUCUGAGAGAUUAACA	0.7 ± 0.049
UAGUGAGUCAGCUUCUCUGAGAGAAUAACA	0.199 ± 0.032
UUAACUGUCACCUUCUCUGAGAGAUUAACA	0.581 ± 0.022
AUGCACUGUCACCUUCUCUGAGAGAUUAACA	0.775 ± 0.056
AUCAGUGUCACCUUGUCUGAGAGAUUAACA	0.209 ± 0.029
UAGUCUGUCUCCAUCUCUGAGAGAUUAACA	0.509 ± 0.034
AUCACUCUCACCUUCUCUGAGAGAUUAUGA	0.049 ± 0.018
UAGACUCUCACCUUCUCUGAGAGAUUAACA	0.431 ± 0.029
UAGUCUCUCACCUUCUGUGAGAGAUUAACA	0.00482 ± 0.0046
UAGUGUGUCACCUUCUCUGAGAGUUUAUCA	0.232 ± 0.056
UACACUGUCUGCUUCUCUGAGAGAUUAACA	0.708 ± 0.043
UUCACUGUGACCUUCUCUGAGAGAUUAUGA	0.119 ± 0.021
UACACUGUCACUUCUCUGAGAGAUUAACA	0.577 ± 0.038
AUCACUGUCACCUAGACUGAGAGAUUAAGA	0.0119 ± 0.0058
UAGUGUGUCUCCUUCUCUGACAGAUUAACA	0.386 ± 0.03
AUGACUGUCUCCUUCUCUGAGAGAUUAACA	0.623 ± 0.037
AUCAGACUCACCUUCUCUGAGAGAUUAACA	0.726 ± 0.045
UACACUGUCACCUUCUCCUGAGAGAUUAACA	0.115 ± 0.043

Sequence	pre-steady-state target cleavage rate
UAGUGUGUGACCUUCUCUGUGAGAUUAACA	0.206 ± 0.016
UAGUGAGACACCUACUCUGAGAGAUUAACA	0.399 ± 0.03
UACACUGUCACGUUCUCUGAGAGAUUAACA	0.743 ± 0.037
UAGACUGUCACCAUCUCUGAGAGAUUAAGA	0.112 ± 0.018
UUCUCUGUCAGCUUCUCUGAGAGAUUAACA	0.586 ± 0.028
UUCACUGUCACCUUCUCUGAGGGAUUAACA	0.51 ± 0.024
UUCACUGUCACCUUCUCUGAGAGUUUAUGA	0.71 ± 0.18
UAGACUGUCACUUCUCUGAGAGAUUAACA	0.466 ± 0.041
UAGACUGUCACCAUCUCUGUGAGAUUAACA	0.155 ± 0.013
UUCACUGUCACCUUCUCUGAGAGAAAUACA	0.179 ± 0.038
AUCAGUGUCAGCUUCUCUGAGAGAUUAACA	0.734 ± 0.034
UAGUGACAGUGCUUCACUGAGAGAUUAACA	0.00805 ± 0.0033
UAGACUGUCACCUUCUCUCAGAGAUUAACA	0.154 ± 0.016
UACACUGUCACCUGCUCUGAGAGAUUAACA	0.571 ± 0.03
UAGUCUGUCACCUUCACUGAGAGAUUUUGA	0.176 ± 0.046
AUCAGCUGUCACCUUCUCUGAGAGAUUAACA	0.792 ± 0.043
UAGUCUGUCACCAUCUCUGAGAGAUUAUGA	0.021 ± 0.0082
UAGACUGUACACCUUCUCUGAGAGAUUAACA	0.779 ± 0.055
UAGUCUCGUCACCUUCUCUGAGAGAUUAACA	0.571 ± 0.025
UACACUGUACACCUUCUCUGAGAGAUUAACA	0.623 ± 0.03
UAGUCUAGUCACCUUCUCUGAGAGAUUAACA	0.67 ± 0.035
UUCCCUGUCACCUUCUCUGAGAGAUUAACA	0.502 ± 0.037
UUCUGAGUCACCUUCUCUGAGAGAUUAACA	0.657 ± 0.059
UUCACUGUCUCCUUCUCUGAGAGAUUAACA	0.685 ± 0.036
